From the antibiotic and cytotoxicity screens of Wong et al. (2023)
Among all 39,000 compounds or so, about 3,300 (8.5%) were called active. The sample as a whole holds a higher share of actives than the screen did.

Each compound was assayed on HepG2 (assay: cytotoxicity call (relative viability < 0.9)). Conditions: 10 µM.

Compound	cytotoxicity call
O=C(C[C@H]1CC[C@@H]2[C@H](COC[C@@H](O)CN2Cc2cccc(C(F)(F)F)c2)O1)NCCc1ccncc1	active
C=CC1=C(C(=O)O)N2C(=O)C(NC(=O)C(=NOCC(=O)O)c3csc(N)n3)C2SC1 (stereo unspecified)	active
Cc1ccccc1OCC(O)CO (stereo unspecified)	active
CC(C)NC(=O)Nc1ccc2c(c1)CC(=O)N([C@@H](C)CO)C[C@@H](C)[C@@H](CN(C)S(=O)(=O)c1ccccc1)O2	inactive
NCCCN	inactive
COc1cc(NC(=O)Cn2cnc3c2c(=O)n(C)c(=O)n3C)cc(OC)c1OC	inactive
C[C@@H]1CN([C@H](C)CO)C(=O)c2cc(Br)cnc2O[C@H]1CN(C)C(=O)Nc1ccc(F)cc1	inactive
Cc1ccc(S(=O)(=O)Nc2ccc3c(c2)C(=O)N([C@H](C)CO)C[C@@H](C)[C@@H](CN(C)C(=O)Cc2ccccc2)OCCCC[C@H](C)O3)cc1	inactive
C[C@H]1CCCCO[C@@H](CN(C)Cc2ccccc2)[C@@H](C)CN([C@@H](C)CO)C(=O)c2cc(NS(=O)(=O)c3ccc(Cl)cc3)ccc2O1	active
O=C(N[C@@H]1C=C[C@H](CC(=O)N2CCOCC2)O[C@@H]1CO)c1ccc2c(c1)OCO2	inactive
CN1CCN(C(=O)C[C@@H]2C=C[C@H](NC(=O)Nc3ccccc3F)[C@H](CO)O2)CC1	inactive
COc1ccc(NC(=O)Nc2ccc3c(c2)C(=O)N([C@@H](C)CO)C[C@@H](C)[C@H](CN(C)Cc2ccc(C(F)(F)F)cc2)O3)cc1	inactive
C[C@H](CO)N1C[C@H](C)[C@@H](CN(C)Cc2ccc3c(c2)OCO3)OCCCC[C@H](C)Oc2ccc(NS(=O)(=O)c3ccccc3)cc2C1=O	inactive
C[C@@H]1CCCCO[C@@H](CN(C)CC2CCCCC2)[C@H](C)CN([C@H](C)CO)C(=O)c2cc(NC(=O)c3ccccc3)ccc2O1	inactive
Cc1ccc(S(=O)(=O)N(C)C[C@@H]2Oc3ccc(N(C)C)cc3CC(=O)N([C@H](C)CO)C[C@@H]2C)cc1	active
COCC#Cc1cnc2c(c1)C(=O)N([C@H](C)CO)C[C@H](C)[C@@H](CN(C)C(=O)c1cnccn1)O2	inactive
O=S(=O)(NCC[C@@H]1CC[C@@H](NS(=O)(=O)c2ccccc2Cl)[C@H](CO)O1)c1ccc(Cl)cc1	inactive
C[C@H](CO)N1C[C@H](C)[C@H](CN(C)Cc2ccc(C(F)(F)F)cc2)Oc2ccc(NC(=O)CCC(F)(F)F)cc2CC1=O	inactive
C[C@@H]1CN([C@H](C)CO)C(=O)c2cc(NC(=O)Nc3ccccc3)ccc2O[C@@H](C)CCCCO[C@H]1CN(C)C(=O)Cc1ccccc1	inactive
Cc1ccc(NC2=CC(=O)C[C@H](c3ccc(Cl)cc3)C2)cc1	inactive
Cc1ccc(S(=O)(=O)Nc2ccc3c(c2)C(=O)N([C@@H](C)CO)C[C@@H](C)[C@@H](CN(C)Cc2ccc(Cl)c(Cl)c2)OCCCC[C@@H](C)O3)cc1	active

Compound	cytotoxicity call
Cc1ccc(NC(=O)CC(C)C)cc1	inactive
C[C@@H]1CCCCO[C@H](CN(C)Cc2ccc(C(F)(F)F)cc2)[C@@H](C)CN([C@@H](C)CO)C(=O)c2cc(NS(=O)(=O)c3ccc(Cl)cc3)ccc2O1	active
C[C@@H]1CCCCO[C@H](CN(C)Cc2ccc(C(F)(F)F)cc2)[C@H](C)CN([C@H](C)CO)C(=O)c2cc(N(C)C)ccc2O1	active
C[C@@H]1CN([C@@H](C)CO)C(=O)c2cc(NC(=O)CCN3CCOCC3)ccc2O[C@@H]1CN(C)Cc1ccc2c(c1)OCO2	inactive
C[C@@H]1CCCCO[C@H](CN(C)Cc2ccc(Cl)c(Cl)c2)[C@@H](C)CN([C@H](C)CO)C(=O)c2cc(NS(=O)(=O)c3cccs3)ccc2O1	active
O=C(C[C@@H]1CC[C@H]2[C@@H](COC[C@@H](O)CN2S(=O)(=O)c2ccccc2F)O1)NCc1ccccc1Cl	inactive
C[C@@H]1CN([C@@H](C)CO)C(=O)c2cccc(NC(=O)c3nc4ccccc4s3)c2O[C@H]1CN(C)C(=O)Nc1ccc(C(F)(F)F)cc1	active
C[C@@H]1CN([C@H](C)CO)C(=O)c2cc(NC(=O)Nc3ccc(F)cc3)ccc2O[C@@H](C)CCCCO[C@H]1CN(C)Cc1ccncc1	inactive
COc1ccc(CN(C)C[C@H]2OCCCC[C@@H](C)Oc3ccc(NC(=O)Nc4cccc5ccccc45)cc3C(=O)N([C@@H](C)CO)C[C@H]2C)cc1	active
O=C(O)CN(CCc1ccccc1)CC(=O)O	inactive
Cc1ccc(S[C@]2(C(=O)NCC(F)(F)F)CC(=O)N(Cc3ccccc3)[C@@H]2c2ccc(CO)cc2I)cc1	inactive
O=C(Cc1ccccn1)NCC[C@H]1CC[C@H](NC(=O)CN2CCOCC2)[C@H](CO)O1	inactive
C[C@H](CO)N1C[C@H](C)[C@H](CN(C)Cc2ccc(C(=O)Nc3ccccc3N)cc2)Oc2ccc(NC(=O)Nc3ccccc3)cc2CC1=O	inactive
C[C@@H]1CN([C@@H](C)CO)C(=O)c2cc(NC(=O)Nc3ccc(C(F)(F)F)cc3)ccc2O[C@@H](C)CCCCO[C@@H]1CN(C)S(=O)(=O)c1ccccc1	inactive
N[C@@H](C(=O)O)c1ccc(C(=O)O)c(O)c1	inactive
C[C@@H]1CN([C@H](C)CO)S(=O)(=O)c2ccc(C#Cc3ccncc3)cc2O[C@@H]1CN(C)C(=O)C1CCCCC1	active
C[C@H]1CN([C@@H](C)CO)C(=O)c2cc(NC(=O)Nc3ccc(F)cc3)ccc2O[C@@H]1CN(C)CC1CCCCC1	active
C[C@@H]1CN([C@@H](C)CO)C(=O)c2cc(NC(=O)Cn3cnnn3)ccc2O[C@H]1CN(C)C(=O)Nc1cccc2ccccc12	inactive
C[C@@H]1CCCCO[C@@H](CN(C)S(=O)(=O)c2cccs2)[C@@H](C)CN([C@H](C)CO)C(=O)c2cc(NC(=O)CCC(F)(F)F)ccc2O1	inactive
CCCNC(=O)C[C@H]1CC[C@@H]2[C@H](COc3ccc(NS(=O)(=O)c4ccccc4C)cc3C(=O)N2C)O1	inactive
COc1cc2c(cc1OC)C(=O)OC2	inactive

Compound	cytotoxicity call
C[C@H]1CCCCO[C@@H](CN(C)Cc2ccc(C(F)(F)F)cc2)[C@@H](C)CN([C@@H](C)CO)C(=O)c2cc(NC(=O)NC3CCCCC3)ccc2O1	active
C[C@@H]1CCCCO[C@H](CN(C)Cc2ccc(C(F)(F)F)cc2)[C@H](C)CN([C@H](C)CO)C(=O)c2cc(NC(=O)CCCN(C)C)ccc2O1	inactive
C=CC[C@@H](CC(=O)N(CCO)Cc1ccccc1)C(=O)NC[C@@H](OC(=O)[C@@H](CC=C)Cc1ccc(F)cc1)c1ccccc1	inactive
Cc1c(C)c2c(c(C)c1OC(=O)CCC(=O)O)CC[C@@](C)(CCC[C@H](C)CCC[C@H](C)CCCC(C)C)O2	inactive
C[C@@H]1CN([C@@H](C)CO)C(=O)Cc2cc(NC(=O)Nc3ccccc3)ccc2O[C@@H]1CN(C)Cc1ccc(C(=O)Nc2ccccc2N)cc1	inactive
C=CCC[C@H](Cc1ccc(F)cc1)C(=O)O[C@H](CNC(=O)[C@@H](CC=C)CC(=O)N[C@@H](CO)Cc1ccccc1)c1ccccc1	inactive
O=C(C1=C[C@H](c2csc3ccccc23)C[C@H](OCc2ccc(CO)cc2)O1)N1CCN(Cc2ccccc2)CC1	inactive
Cc1noc(C)c1S(=O)(=O)N(C)C[C@H]1OCCCC[C@@H](C)Oc2ccc(NC(=O)Nc3ccc(C(F)(F)F)cc3)cc2C(=O)N([C@@H](C)CO)C[C@H]1C	inactive
CN[C@H]1[C@@H](O[C@H]2[C@@H](O[C@H]3[C@@H](O)[C@@H](O)[C@@H](NC(=N)N)[C@@H](O)[C@@H]3NC(=N)N)O[C@@H](C)[C@@]2(O)C=O)O[C@@H](CO)[C@@H](O)[C@@H]1O.CN[C@H]1[C@@H](O[C@H]2[C@@H](O[C@H]3[C@@H](O)[C@@H](O)[C@@H](NC(=N)N)[C@@H](O)[C@@H]3NC(=N)N)O[C@@H](C)[C@@]2(O)C=O)O[C@@H](CO)[C@@H](O)[C@@H]1O.O=S(=O)(O)O.O=S(=O)(O)O.O=S(=O)(O)O	inactive
C[C@@H]1CN([C@H](C)CO)C(=O)c2cccc(NC(=O)CCCCCC(=O)Nc3ccccc3N)c2O[C@@H]1CN(C)CC1CCCCC1	inactive
C[C@@H]1CN([C@@H](C)CO)C(=O)c2cccc(NS(=O)(=O)c3ccc(Cl)cc3)c2O[C@@H]1CN(C)C(=O)Nc1ccc(C(F)(F)F)cc1	active
C[C@H]1CN([C@@H](C)CO)S(=O)(=O)c2ccc(C#Cc3ccncc3)cc2O[C@@H]1CN(C)S(=O)(=O)c1ccccc1	active
NCCCC[C@@H]1NC(=O)[C@H]2C[C@@H](C(=O)NCc3ccc(F)cc3)[C@@H](c3cccc(OCCO)c3)N2C1=O	inactive
CC(=O)N1CCC[C@H](C(=O)O)C1	inactive
C[C@@H]1CCCCO[C@H](CN(C)C(=O)Nc2cccc3ccccc23)[C@H](C)CN([C@@H](C)CO)C(=O)c2cc(NC(=O)c3ccccc3)ccc2O1	inactive
O=C(O)c1ccc(OC[C@@H](O)CO[C@H](COc2ccc(C(=O)O)cc2)Cn2c3ccccc3c3ccccc32)cc1	inactive
C[C@@H]1CN([C@H](C)CO)C(=O)c2cc(NC(=O)CCC(F)(F)F)ccc2O[C@@H](C)CCCCO[C@H]1CN(C)C(=O)Nc1ccc(C(F)(F)F)cc1	inactive
CCCc1cc(C)[nH]c(=O)c1CNC(=O)c1cc(-c2ccc(N3CCN(C(C)C)CC3)nc2)cc2c1cnn2C(C)C	active
C[C@H](CO)N1C[C@H](C)[C@H](CN(C)Cc2ccc(C(F)(F)F)cc2)OCCCC[C@H](C)Oc2ccc(NC(=O)Cc3ccccc3)cc2C1=O	inactive
